Compound activity (PubChem)
TWEAK Fn14 block: blocks TWEAK-Fn14 interaction in a reporter cell assay; TWEAK-stimulated Fn14 reporter cells, luciferase luminescence, 8 h; inhibition, % at 10 µM; hit rate 2% among 360,000; AID 1159606; in the data active = inhibition above about 50%
HIF-2a inh: HIF-2a inhibition | 786-0 RCC cells HIF-2a reporter, luciferase luminescence, overnight | hit rate 0.72% among 360,000 | inhibition, % at 18.8 µM;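 active = inhibition of the luminescence signal of 40% or more relative to plate controls, in a single-dose primary screen at 18.75 µM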
Peg3 promoter: Peg3 promoter activity inhibition; HeLa PEG-Prom luciferase reporter, luminescence, overnight; inhibition, % at 20 µM; hit rate 1.7% among 360,000;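 active = inhibition of at least 50% at 20 µM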
TROY NFkB inh: inhibitors of TROY-dependent NF-kB signaling. Q293 LMP1-TROYcd NF-kB luciferase reporter, 4 h. inhibition, % at 10 µM. hit rate 0.98% among 360,000. AID 1347056;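 active = compounds whose plate-normalised and pattern-corrected inhibition of the luciferase reporter signal at the single screening dose is 50% or more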
CF NFkB block: inhibitors of cystic fibrosis induced NF-kB | inhibition, % at 5 µM | hit rate 0.86% among 360,000 | KKLEB NF-kB-GFP reporter, PAF-induced, GFP fluorescence overnight;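 active = at least 50% inhibition at 5 µM, scaled per plate between neutral and stimulator controls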;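 also: PAF is a Pseudomonas aeruginosa culture filtrate used as stimulus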
KKLEB tox: CF airway cell cytotoxicity counter-screen; activity change (cytotoxicity), % at 5 µM; KKLEB CF airway cells viability, ATPlite luminescence, overnight; active compounds read low; cells stimulated with P. aeruginosa culture filtrate; hit rate 0.36% among 360,000; AID 602141;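 active = corrected activity change at or below -50% at 5 µM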
Each line names hits and unclear results; the compound was inactive in the other large screens. Shown are actives, neighbours in structure and some others; about 3.9% of the full set was active somewhere.

Cc1ccc(C(=O)NC(=C(Cl)Cl)S(=O)(=O)c2ccc(C)cc2)cc1	TWEAK Fn14 block 54.5
Cc1cc(-c2nc3cccnc3s2)ccc1NS(=O)(=O)c1cccs1	none
O=C1C=CN(Cc2ccccc2)C(c2ccccc2)C1 (centres undefined)	none
Cc1cc(OCc2cc(C(=O)N3CCC(Oc4cccnc4)CC3)no2)cc(C)c1Cl	TROY NFkB inh 50.5
CCOC(=O)N1CCN(S(=O)(=O)N2CCCC(C(=O)NCc3ccccc3Cl)C2)CC1 (centres undefined)	none
COc1ccc(C(=O)Nc2nnc(S(=O)(=O)Cc3ccccc3)s2)cc1	none
NC(=O)CSc1ncc(-c2ccc([N+](=O)[O-])cc2)[nH]1	none
COc1ccc(CC(=O)Nc2cccc(-c3nnc(-c4cccc(C)c4)o3)c2)cc1OC	TWEAK Fn14 block 89, TROY NFkB inh 61
C=CCc1ccc(OCC(O)CN2CCN(Cc3ccc(Cl)cc3)CC2)c(OC)c1 (centres undefined)	none
COc1cccc(CN(C(=O)Cc2c[nH]c3ccccc23)C(C(=O)NC2CCCCC2)c2cccs2)c1 (centres undefined)	TWEAK Fn14 block 53
CCOc1ccc(NC(=O)CN(C)C(=O)c2cc(C)on2)cc1OCC	none
N=c1n(CCN2CCOCC2)c2ccccc2n1CC(=O)c1ccc(Cl)c(Cl)c1	none
Cc1cccc(C(=O)NCC(=O)OCC(=O)c2cc(C)n(CC3CCCO3)c2C)c1 (centres undefined)	TWEAK Fn14 block 59, TROY NFkB inh 80
CCCCN(C)C(=O)c1cc2cc3ccc(OC)cc3nc2s1	TWEAK Fn14 block 74.1
c1ccc(-c2nc(-c3nccc4ccccc34)oc2-c2ccccc2)cc1	TWEAK Fn14 block 73, TROY NFkB inh 60
CCN1/C(=C/c2cccc[n+]2C)Sc2ccc(OC)cc21	none
CC(=O)c1ccc(NC(=O)CSc2nccn2C)cc1	none
CC(C)N1CCc2c(sc(NC(=O)c3ccc(C(=O)c4ccccc4)cc3)c2C(N)=O)C1	Peg3 promoter 58.9
NC(Cc1ccc(Cl)cc1)c1csc(NC(=O)NCCc2ccccc2)n1 (centres undefined)	Peg3 promoter 95.6
Fc1nc(F)c(F)c(NCCCNc2c(F)c(F)nc(F)c2F)c1F	TROY NFkB inh 50
Cc1cccc(C)c1NC(=O)CN(C)CC(=O)Nc1ccccc1Oc1ccccc1	TWEAK Fn14 block 52
Cc1cccc2c3nc4ccccc4nc3n(C)c12	TWEAK Fn14 block 53.7
CCCCOC(=O)c1ccc(NC(=S)NC(=O)c2c(Cl)cnn2C)cc1	none
CCOc1ccc(S(=O)(=O)NC(C)(C)C)cc1-c1nc2c(C(C)(C)C)nn(C)c2c(=O)[nH]1	Peg3 promoter 53
CC1CCCCC1NC(=O)c1ccc(NS(=O)(=O)c2ccc3[nH]c(=O)[nH]c3c2)cc1 (centres undefined)	none
O=C1c2ccccc2C(=O)N1OS(=O)(=O)c1ccc(F)cc1	Peg3 promoter 61
Cc1cc[n+](CC[n+]2ccc(C)cc2)cc1	none
CCC1CCCCN1CC(=O)Nc1cc(C)nn1-c1nc(C)cc(C)n1 (centres undefined)	none
O=C(NCc1ccncc1)C1CCC(=O)N(CCc2ccc(Cl)cc2)C1 (centres undefined)	none
O=C1NC[C@H](Cc2ccc(O)cc2)N(CCc2cc(C(F)(F)F)cc(C(F)(F)F)c2)C1=O	none (no result: Peg3 promoter, CF NFkB block, KKLEB tox)
Cc1ccn2cc(C(=O)Nc3ccccc3N3CCOCC3)nc2c1	none
COc1ccc(C(=O)O/N=C(\N)c2ccccn2)c(OC)c1	TWEAK Fn14 block 88, TROY NFkB inh 73
Fc1ccc(N2CCN(c3ncnc4c3nnn4Cc3ccccc3Cl)CC2)cc1	TWEAK Fn14 block 65
COCCOC(=O)c1cc(C(=O)c2cc(Cl)ccc2O)coc1=N	none
CCN1C(=O)[C@H]2[C@@H](c3ccc(OC)cc3)N[C@]3(CCCN(Cc4ccccc4)C3=O)[C@H]2C1=O	none
CC(C)(C)n1cnc2cc(NCc3ccc(Br)cc3)ccc21	none
CCOC(=O)N1CCC(NCCNC(=O)c2ccc(Cl)cc2)CC1	none
Cc1c(C(=O)Nc2ccccc2)cnn1-c1ccccc1	none
CCc1ccc(NC(=O)c2noc3c2CCC3)cc1	TWEAK Fn14 block 73
Cc1cccc(CSc2nc(N)c(C#N)c(-c3cccs3)c2C#N)c1	Peg3 promoter 63
CC(=O)N1CCN(c2ccc(NC(=O)c3ccc(Br)o3)cc2Cl)CC1	none
CCc1ccc(S(=O)(=O)/N=C2/C=C(Sc3ncn[nH]3)C(=O)c3ccccc32)cc1	TWEAK Fn14 block 96, HIF-2a inh 89, Peg3 promoter 102, TROY NFkB inh 60, CF NFkB block 81
Cc1cnc(NC(=O)c2cc3c(s2)CCCC3)s1	TWEAK Fn14 block 86.5, TROY NFkB inh 56.6, KKLEB tox -51.0
CCOc1cccc(/C=C(/C#N)c2nc3ccccc3[nH]2)c1OCC(=O)O	TWEAK Fn14 block 60.6, TROY NFkB inh 57.8
CC(=O)N1CC=CC1(CC(C)C)C(=O)NCCN1CCOCC1 (centres undefined)	TWEAK Fn14 block 83
Cc1ccc(C)c(SCC(=O)Nc2oc(C)c3c(C)n[nH]c(=O)c23)c1	none
CC1CCN(S(=O)(=O)c2ccc(NC(=O)c3ccncc3)cc2)CC1	none
Cc1ccccc1Nc1c(F)c(F)c(F)c(F)c1C(=O)O	none
O=C(NCCCN1CCCCCC1)c1ccc2c(c1)NC(=O)C(N1CCOCC1)S2 (centres undefined)	TWEAK Fn14 block 82 (no result: TROY NFkB inh)
CCOP(=O)(OCC)C(NC(=O)Nc1cccc(Cl)c1)c1ccccc1 (centres undefined)	none
Cc1cc(=O)oc(C)c1C(=O)N[C@@H]1CCCCNC1=O	none
O=C(N/N=C/c1ccc2cccnc2c1)c1ccco1	TWEAK Fn14 block 52
COc1cc(OC)cc(C(=O)N[C@H](C(=O)OCC(=O)NC(=O)NC(C)(C)C)C(C)C)c1	none
COc1ccc(-c2ocnc2C(=O)Nc2ccccc2N2CCCCC2)cc1	none
COc1cccc(/C=C(/C#N)c2nc3ccccc3[nH]2)c1OC(C)C(=O)O (centres undefined)	none
O=C(Nc1ccc2c(c1)OCCO2)c1ccc2nccnc2c1	TWEAK Fn14 block 70
CCc1[nH]nc2c1C(c1ccsc1)C(C#N)=C(N)O2 (centres undefined)	none
C(=C\c1ccccc1)/CN1CCN(C(CCc2ccccc2)c2nnnn2-c2ccc3c(c2)OCCO3)CC1 (centres undefined)	none
Cc1cc(C)c(C)c(OCC(=O)O/N=C(\N)c2ccccn2)c1	none
O=C(NCC1CCCO1)c1cc2c([nH]c3ccccc32)c(-c2cccc(Cl)c2)n1 (centres undefined)	TWEAK Fn14 block 56, Peg3 promoter 53
COc1cc2nc(NC(=O)c3ccccc3)sc(=O)c2cc1OC	TWEAK Fn14 block 72
O=C(COc1ccc2ccccc2c1)Nc1nccs1	TWEAK Fn14 block 75
COc1ccc(C(=O)NCCn2cc(SCC(=O)Nc3cc(C)on3)c3ccccc32)cc1OC	none
